The panel holds about 83,000 compounds, 20% with a hit somewhere; the sample as a whole holds those more often.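 Note: values are percent growth. 100 is the growth of untreated cells, values between 100 and 0 indicate rising inhibition; between -100 and 0 indicates cell death.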 A number with no mark means an inactive call. The source made the active and inactive calls. The calls were made as follows: active = growth percent below 10; inactive = the rest.

The values below come from PubChem BioAssay (NCI).

Among the test systems are NCI-H23 lung; NCI-H226 lung; NCI-H322M lung; HOP-62 NSCLC; NCI-H460 lung; HOP-92 NSCLC; NCI-H522 lung; A549/ATCC NSCLC; 786-0 renal; COLO 205 colon.
Common to all, as to test: NCI-60 one-dose screen, 48 h (100 = growth as untreated, 0 = no growth, -100 = all killed)
What all share (conditions): 10 µM unless noted

On to `O=C(CN1CCN(C(=O)c2ccco2)CC1)Nc1ccc(Cl)cc1C(=O)c1ccccc1Cl`, for which the growth is 85.3% with NCI-H23 lung; 95.1% in the assay with NCI-H226 lung; 98.2% in the assay with NCI-H322M lung; 105% in the assay with HOP-62 NSCLC; 104% with NCI-H460 lung; 73.9% in the assay on HOP-92 NSCLC. Moreover, the growth is 67.7% in the assay with NCI-H522 lung, 77.2% in the assay on A549/ATCC NSCLC, 95.8% in the assay on 786-0 renal and 95.9% in the assay on COLO 205 colon.
For the compound `Nc1ccc(OCCNS(=O)(=O)c2cccc(S(=O)(=O)F)c2)c(Cl)c1`, the growth with NCI-H23 lung was 95.5%; in the assay with NCI-H226 lung, 96.5%; with NCI-H322M lung, 87.5%; in the assay with HOP-62 NSCLC, 90%; in the assay with NCI-H460 lung, 102%; in the assay on HOP-92 NSCLC, 87.5%. In addition, the growth in the assay on NCI-H522 lung was 74.6%; with A549/ATCC NSCLC, 84.8%; in the assay on 786-0 renal, 88.8%; in the assay on COLO 205 colon, 110%.
In the case of `NC(N)=N/N=C\c1c[nH]c2ccc(Br)cc12`, the growth in the assay with NCI-H23 lung was 86.3%; with NCI-H226 lung, 69.2%; in the assay with NCI-H322M lung, 87.9%; with HOP-62 NSCLC, 83.5%; in the assay on NCI-H460 lung, 102%; in the assay on HOP-92 NSCLC it was 37.9%. For the same compound, the growth is 81% with NCI-H522 lung, 92.5% in the assay with A549/ATCC NSCLC, 78.6% in the assay with 786-0 renal and 84.5% in the assay on COLO 205 colon.
For the compound `CCCC(C)C1(CC)C(=O)NC(=O)N(C)C1=O` (stereo not given), the growth in the assay on NCI-H23 lung is 100%; in the assay with NCI-H226 lung, 85.5%; with NCI-H322M lung, 100%; in the assay with HOP-62 NSCLC, 85.1%; in the assay on NCI-H460 lung, 106%; in the assay with HOP-92 NSCLC, 92%. The growth with NCI-H522 lung was 80.7%; with A549/ATCC NSCLC, 79.1%; with 786-0 renal it was 94.3%; with COLO 205 colon it was 99.6%.
In the case of `CCC1(C(C)C)C(=O)NC(=S)NC1=O`, the growth was 117% in the assay on NCI-H23 lung; 90.5% in the assay with NCI-H226 lung; 106% in the assay on NCI-H322M lung; 102% in the assay on HOP-62 NSCLC; 102% in the assay on NCI-H460 lung; 91.5% in the assay on HOP-92 NSCLC. Moreover, the growth with NCI-H522 lung is 105%; in the assay with A549/ATCC NSCLC it was 95.7%; with 786-0 renal, 108%; in the assay with COLO 205 colon, 123%.
For the compound `Cc1c(C)c([N+](=O)[O-])c(C)c(C)c1[N+](=O)[O-]`, the growth is 112% in the assay with NCI-H23 lung; 100% in the assay on NCI-H226 lung; 121% in the assay on NCI-H322M lung; 109% with HOP-62 NSCLC; 113% with NCI-H460 lung; 135% with HOP-92 NSCLC. Further, the growth in the assay with NCI-H522 lung is 80.3%; in the assay on A549/ATCC NSCLC, 91.5%; in the assay with 786-0 renal it was 103%; in the assay with COLO 205 colon, 119%.
On to `O=C(CC1(O)C(=O)Nc2ccccc21)c1ccc(C(=O)NCC2CCC3(CC2)OOC2(CCCCC2)OO3)cc1` (stereo not given), for which the growth is 50.4% with NCI-H23 lung; 63.6% in the assay on NCI-H226 lung; 88.9% in the assay with NCI-H322M lung; 63.8% in the assay with HOP-62 NSCLC; 77.1% in the assay on NCI-H460 lung; -53.6% (active) in the assay on HOP-92 NSCLC. Further, the growth is 54.9% in the assay with NCI-H522 lung, 57.9% with A549/ATCC NSCLC, -34% (active) in the assay on 786-0 renal and 80% in the assay with COLO 205 colon.
Regarding `COc1ccc(/C=C/c2cc(OC)c(OC)c(OC)c2)cc1NC(=O)/C=C/c1ccc(F)cc1`, the growth was 6.1% (active) in the assay with NCI-H23 lung; 36.6% in the assay on NCI-H226 lung; 55.5% with NCI-H322M lung; 24.9% in the assay on HOP-62 NSCLC; 14.6% with NCI-H460 lung; 93.1% in the assay with HOP-92 NSCLC. For the same compound, the growth is -8.36% (active) in the assay on NCI-H522 lung, 38% with A549/ATCC NSCLC, 37.8% in the assay with 786-0 renal and -26.3% (active) in the assay on COLO 205 colon.
For the compound `CCCCN1CCCC[C@@H]1C(=O)N[C@H](C(=O)N(C)[C@H](CCc1nc(C(=O)N[C@@H](Cc2ccccc2)C[C@H](C)C(=O)OC)cs1)C(C)C)[C@@H](C)CC`, the growth was 62.6% in the assay on NCI-H23 lung; 84% in the assay with NCI-H226 lung; 71.1% with NCI-H322M lung; 56.9% in the assay on HOP-62 NSCLC; 57.5% with NCI-H460 lung; 22.2% with HOP-92 NSCLC. Also, the growth was 25.1% in the assay on NCI-H522 lung, 58.8% with A549/ATCC NSCLC, 66.8% with 786-0 renal and 22.3% with COLO 205 colon.
`CC(=O)O[C@H]1CC[C@@]2(C)C(=CC[C@H]3[C@@H]4C[C@@H](N5CC5)[C@H](C(C)=O)[C@@]4(C)CC[C@@H]32)C1`: the growth in the assay on NCI-H23 lung was 98.5%; with NCI-H226 lung, 92.2%; in the assay with NCI-H322M lung, 110%; in the assay on HOP-62 NSCLC, 83.4%; in the assay on NCI-H460 lung, 93.2%; with HOP-92 NSCLC, 80.7%. Also, the growth in the assay on NCI-H522 lung is 88.7%; with A549/ATCC NSCLC, 100%; in the assay on 786-0 renal it was 101%; in the assay with COLO 205 colon, 99.2%.
Take `ClCCN(CCCl)c1nc(Cl)c(C2CC(c3ccccc3)=NN2c2cc(Cl)cc(Cl)c2)s1` (stereo not given): the growth is 99.7% in the assay on NCI-H23 lung; 99.6% with NCI-H226 lung; 97.8% with NCI-H322M lung; 111% in the assay with HOP-62 NSCLC; 99.3% in the assay with NCI-H460 lung; 113% in the assay with HOP-92 NSCLC. Further, the growth is 97.6% in the assay with NCI-H522 lung, 94.7% with A549/ATCC NSCLC, 100% in the assay on 786-0 renal and 121% in the assay with COLO 205 colon.
For `C[C@@]1(CCCCCCCCCc2ccc(O)cc2)C[C@]2(C)OC(=O)C[C@@H]2OO1`, the growth in the assay with NCI-H23 lung was 99.4%; in the assay on NCI-H226 lung, 102%; in the assay with NCI-H322M lung it was 105%; with HOP-62 NSCLC it was 104%; in the assay on NCI-H460 lung, 108%; in the assay with HOP-92 NSCLC it was 82.7%. Further, the growth in the assay on NCI-H522 lung is 90%; in the assay on A549/ATCC NSCLC it was 99.4%; with 786-0 renal it was 80.2%; in the assay on COLO 205 colon it was 124%.
Turning to `COC(=O)[C@H](Cc1ccccc1)NNC(=O)c1csc([C@@H](C[C@H](C(C)C)N(C)C(=O)[C@@H](NC(=O)[C@H]2CCCCN2C)C2CC2)OC(C)=O)n1`, the growth was 29.2% in the assay on NCI-H23 lung; 36.5% in the assay on NCI-H226 lung; 46.7% with NCI-H322M lung; 8.12% (active) in the assay on HOP-62 NSCLC; 3.02% (active) in the assay on NCI-H460 lung; 3.84% (active) in the assay on HOP-92 NSCLC. Besides, the growth was -19.2% (active) with NCI-H522 lung, 15.3% in the assay with A549/ATCC NSCLC, 11.9% with 786-0 renal and -60.3% (active) in the assay on COLO 205 colon.
